Here are results for 49 compounds from PubChem BioAssay AID1851 (National Center for Advancing Translational Sciences (NCATS), 2009).

Where “and” joins values, the source holds several entries; their conditions need not be identical. Equal entries are not always repeated. In all, about 16,000 compounds went through this assay and about 2,600 (16%) were called active. Roughly 20% stayed inconclusive and do not appear here. The call rests on the fitted dose curve; in most records, active means well fitted curve in the direction sought with a large enough effect; inconclusive means small, poorly fitted or top-dose-only effect, or effect the other way; inactive means no such curve, though single readings can be large or run the other way. Not all results are given here. Some compounds were tested as several samples or in several runs, with calls that do not always agree. Peptide text beside a SMILES is read from it.
On the % scale 0 is the no-effect control and ±100 the full control effect.

Chain of Cytochrome P450 2D6 (Homo sapiens) (P10635 whole entry, looked up): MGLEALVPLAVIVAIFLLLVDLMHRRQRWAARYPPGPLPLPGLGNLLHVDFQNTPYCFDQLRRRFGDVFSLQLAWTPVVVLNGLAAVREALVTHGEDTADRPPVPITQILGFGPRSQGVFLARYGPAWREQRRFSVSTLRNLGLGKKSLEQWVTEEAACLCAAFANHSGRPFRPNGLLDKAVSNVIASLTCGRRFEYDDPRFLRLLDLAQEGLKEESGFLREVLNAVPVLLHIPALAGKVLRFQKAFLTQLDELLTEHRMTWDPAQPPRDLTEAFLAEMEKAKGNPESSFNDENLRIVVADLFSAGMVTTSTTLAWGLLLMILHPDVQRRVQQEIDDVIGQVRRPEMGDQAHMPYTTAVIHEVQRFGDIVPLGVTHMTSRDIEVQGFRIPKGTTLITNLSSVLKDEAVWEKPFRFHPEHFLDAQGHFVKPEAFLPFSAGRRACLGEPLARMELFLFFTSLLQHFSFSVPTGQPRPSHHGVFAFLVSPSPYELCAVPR

The test addresses Cytochrome P450 2D6 (Homo sapiens) (UniProt P10635). In words: Cytochrome panel assay with activity outcomes. Conditions: recombinant CYP, pro-luciferin dealkylation, luminescence, p450-cyp2d6; series mostly up to 57.1 µM; activity, negative = inhibition: at the top concentration.
Consider `O=C(NCCCN1CCN(c2cccc(Cl)c2)CC1)C1CCC(=O)N1Cc1ccccc1Cl` (centres undefined), for which the AC50 (usually the concentration at which the activity in the assay is half-maximal) is 5.01 µM (active).

Consider `CCOc1[nH]n(-c2ccc(Cl)cc2)c(=O)c1C=Nc1ccc(Cl)cc1`, for which the “activity, negative = inhibition” value is 1.47% (inactive). For the compound `Cc1cc(C(C)(C)C)c(OCCCN2CCOCC2)c(C(C)(C)C)c1`, the AC50 was 2 µM (active). Take `CC(=O)N[C@@H](CC(=O)O)C(=O)N[C@@H](CCC(=O)O)C(=O)O` (Ac-Asp-Glu-OH): the AC50 entry was “inactive”. For `COc1ccc2oc(=O)c(NC(=O)C3CCCCC3)cc2c1`, the “activity, negative = inhibition” value was 21.2% (inactive). `Cc1nc2cnc(Oc3cccc(Cl)c3)nc2n(C[C@H]2CCCO2)c1=O`: the “activity, negative = inhibition” value is 4.36% (inactive). Consider `Cn1c(=O)c2c(nc(N/N=C\c3ccccc3C(=O)O)n2C)n(C)c1=O`, for which the activity, negative = inhibition is 5.12% [at 11.4 µM] (inactive).

As to `CC(=O)NCCNc1nc(-c2ccccc2C(F)(F)F)nc2ccccc12`, the AC50 was 3.98 µM (active). On to `Cc1[nH]n(-c2ccc(S(=O)(=O)O)cc2)c(=O)c1N=Nc1ccccc1`, for which the activity, negative = inhibition was 16.9% [at 11.4 µM] (inactive).

On to `COc1cc(C(=O)Nc2ccc3c(c2)OCCO3)c(-n2cnnn2)cc1OC`, for which the “activity, negative = inhibition” value was -12.8% (inactive). For the compound `CN1CCN(c2ncc3nc(-c4ccc(Cl)cc4)c(=O)n(Cc4cccs4)c3n2)CC1`, the “activity, negative = inhibition” value is -9.03% (inactive).

As to `O=C(CSc1nnc(-c2ccccc2)n1-c1ccccc1)c1cccs1`, the concentration at half-maximal activity (AC50) was 2.51 µM (active).

For `Cc1ccc(C(=O)N/N=C/c2cc(C)n(-c3ccc(Br)cc3)c2C)cc1[N+](=O)[O-]`, the “activity, negative = inhibition” value was 3.04% (inactive). In the case of `Cc1ccc(S(=O)(=O)Nc2nc3ccccc3nc2N2CCc3ccccc3C2)cc1`, the “activity, negative = inhibition” value was -14.3% (inactive). For `CC(Oc1ccccc1)c1ccnn1S(=O)(=O)c1ccccc1` (centres undefined), the “activity, negative = inhibition” value was -7.07% (inactive).

Turning to `COc1ccc(NC(=O)N2CC[C@@]3(CCCN(C(=O)c4c(C)noc4C)C3)C2)cc1`, the “activity, negative = inhibition” value was 18.1% (inactive). In the case of `Cc1[nH]nc(-c2ccc(OCc3cnn(-c4ccccc4)c3)cc2O)c1Oc1ccccc1F`, the AC50 was 11.2 µM (active).

In the case of `CCN(CC)S(=O)(=O)N1CCC(C(=O)NC2CCCC2)CC1`, the “activity, negative = inhibition” value is -1.15% (inactive). `c1cnc(N2CCN(Cc3ccc4c(c3)OCO4)CC2)nc1`: the AC50 was 1 µM (active) and 200 nM (active) and inactive.

Regarding `CC(=O)N(NC(=O)c1ccccc1Cl)C1CC(=O)N(c2ccc(C)cc2)C1=O` (centres undefined), the “activity, negative = inhibition” value is 4.28% (inactive). The same measure, in the same setting: to `O=C(Nc1ccc(-c2nc3ccccc3o2)cc1)c1ccc(N2CCOCC2)c([N+](=O)[O-])c1` belongs -4.29% (inactive); to `CCC(O)CNc1nc(-n2nc(C)cc2C)nc2sc3c(c12)CC(C)(C)OC3` (centres undefined), -8.4% (inactive). Consider `CCCCN(CC)Cc1ccc(CNC(=O)Nc2ccc(OC)cc2OC)o1`, for which the AC50 is 0.501 µM (active). As to `Cn1c2ccccc2c2cc(C(=O)N3CCOCC3)sc21`, the “activity, negative = inhibition” value was -56.6% (inactive). The same measure, in the same setting: with `Cc1cc(C)n2nc(SCc3cc(=O)oc4ccc5ccccc5c34)nc2n1` the figure was -9.53% (inactive); with `COc1ccc(-n2ncc3c(NCC4CCCO4)ncnc32)cc1` (centres undefined), -3.61% (inactive); with `O=C(CC(=O)N/N=C\c1c(Cl)cccc1Cl)NCc1ccccc1`, -29.6% (inactive).

In the case of `COc1ccc(CCN=CC2=C(O)CC(C)(C)CC2=O)cc1`, the “activity, negative = inhibition” value is -0.143% (inactive). Take `O=C(O)c1cccnc1`: the activity, negative = inhibition was -0.65% [at 25.6 µM] (inactive). Take `CCn1c(C)cc(/C=C2\SC(=O)N(CC(=O)Nc3ccc(C)c(C)c3)C2=O)c1C`: the “activity, negative = inhibition” value was 1.47% (inactive). For `COc1ccc(NC(=O)COC(=O)c2c3c(nc4ccccc24)CCCC3)cc1`, the “activity, negative = inhibition” value was -28.1% (inactive). Turning to `CO[C@@H]1COC(=O)CC=C[C@@H](C)[C@@H]2C=C[C@H](O)[C@@H](COC(=O)C/C=C\[C@H]1C)O2`, the activity, negative = inhibition was 13% [at 11.4 µM] (inactive). With `C/C(=N\NC(=S)Nc1ccc(F)cc1)C1CC1`, the “activity, negative = inhibition” value was -27% (inactive). Take `O=C1CCCc2ccccc2N1Cc1ccccc1Cl`: the “activity, negative = inhibition” value is -16.5% (inactive). For the compound `C[C@@H]1C[C@H](OC(=O)c2ccccc2O)CC(C)(C)C1`, the activity, negative = inhibition was -4.22% [at 25.6 µM] (inactive).

Consider `CCN(CCCNC(=O)C1CCN(S(=O)(=O)CC)CC1)c1cccc(C)c1`, for which the AC50 was 25.1 µM (active). Take `c1ccc(-c2csc3ncn4cnnc4c23)cc1`: the “activity, negative = inhibition” value is 16.6% (inactive). Take `COC(=O)COc1cccc(NC(=O)c2ccc(C)cc2)c1`: the “activity, negative = inhibition” value is -15.9% (inactive). Take `Cc1ccc(-n2c3c(c(=O)[nH]c2=O)C(NS(=O)(=O)c2ccc(C)cc2)(C(F)(F)F)C(=O)N3)cc1` (centres undefined): the “activity, negative = inhibition” value is -0.859% (inactive). Same read-out and setting: to `C=CCn1c(SCC(=O)Nc2c(C)n(C)n(-c3ccccc3)c2=O)nc2sc(C)c(-c3ccccc3)c2c1=O` belongs -3.94% (inactive); to `CCOC(=O)CC(=O)CSc1nc(-c2cccnc2)cc(C)c1C#N`, -8.95% (inactive). For the compound `N[C@@H](Cc1cc(CP(=O)(O)O)cc(-c2ccccc2Cl)c1)C(=O)O`, the “activity, negative = inhibition” value was 1.24% (inactive). `Cn1c(CN2CCCC2)nc2cc(NC(=O)C3CCCCC3)ccc21`: the “activity, negative = inhibition” value is -1.37% (inactive). For `CC1CCN(CCOc2cc(Cl)ccc2Cl)CC1`, the concentration at half-maximal activity (AC50) is 0.447 µM (active). For the compound `Nc1cc(S(=O)(=O)O)cc2ccc(S(=O)(=O)O)cc12`, the activity, negative = inhibition is -8.48% [at 11.4 µM] (inactive). Still for that read-out and setting: to `CN(C)CCNC(=S)Nc1cccc(Cl)c1` belongs -23.3% (inactive); to `CC(C)(C)c1ccc(-c2nnc(SCc3ccc(Cl)cc3)n2-c2cccc(C(F)(F)F)c2)cc1`, 7.38% [at 11.4 µM] (inactive); to `Cn1cccc1C(=O)N1CCC2(CC1)CN(c1cccc(-c3ccccc3)c1)C2`, -4.41% (inactive). For `CCCCN=c1sc(C(=O)OC)cc(=O)n1CCCC`, the “activity, negative = inhibition” value is -10.8% (inactive).
